# Inconclusive results are not listed. A call without a number means that no potency is given here. Active and inactive are the calls of the source. The call rests on the fitted dose curve; in most records, active means well fitted curve in the direction sought with a large enough effect; inconclusive means small, poorly fitted or top-dose-only effect, or another doubt; inactive means no such curve, though single readings can be large; an effect the other way counts as inactive or inconclusive.
# How the values were obtained:
# [1] = qHTS of pediatric cancer cell lines to identify multiple opportunities for drug repurposing: Confirmatory screen for NB-EBc1 cells (AID 1347115);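 further: potency means the concentration at half of the fitted maximal effect; cells exposed to compound for 48 h before the viability read; nearly all actives have a fitted effect of over 45% in size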
# Outline: (§1)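 Viability after 48 h compound treatment at 37C, 500-1,000 cells/well, read as ATP luminescence with CellTiter-Glo. Primary screens used 11-point (MIPE, 0.78 nM-46 µM) or 8-point (NPC, 0.59 nM-46 µM) final concentrations; follow-up screens used 11-point dilutions.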
# [2] = qHTS of pediatric cancer cell lines to identify multiple opportunities for drug repurposing: Confirmatory screen for SJ-GBM2 cells (AID 1347116); further: nearly all actives have a fitted effect of over 60% in size
# Outline: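 Viability measured as metabolically active cells via CellTiter-Glo luminescence following 48 hours of compound exposure, 11-point dilutions in confirmatory testing. 500-1,000 cells/well plated 5 hours before dosing; controls were DMSO and 2.3 µM bortezomib.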
# [3] = qHTS of pediatric cancer cell lines to identify multiple opportunities for drug repurposing: Confirmatory screen for BT-37 cells (AID 1347117); settings: BT-37 pediatric cancer cells, viability; further: potency means the concentration at half of the fitted maximal effect; nearly all actives have a fitted effect of over 55% in size
# Outline: as §1
# [4] = qHTS of pediatric cancer cell lines to identify multiple opportunities for drug repurposing: Confirmatory screen for TC32 cells (AID 1347118); settings: TC32 Ewing sarcoma cells viability qHTS;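 further: potency means the concentration at half of the fitted maximal effect; cells exposed to compound for 48 h before the read; nearly all actives have a fitted effect of over 65% in size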
# Outline: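 Luminescent CellTiter-Glo read-out of metabolically active TC32 cells after 48 h compound exposure. Primary: MIPE 11-point, 0.78 nM–46 µM; NPC 8-point, 0.59 nM–46 µM. Confirmatory: 11-point dilutions.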
# [5] = qHTS of pediatric cancer cell lines to identify multiple opportunities for drug repurposing: Confirmatory screen for MG 63 (6-TG R) cells (AID 1347119); further: potency means the concentration at half of the fitted maximal effect; nearly all actives have a fitted effect of over 55% in size
# Outline: as §1
# [6] = qHTS of pediatric cancer cell lines to identify multiple opportunities for drug repurposing: Confirmatory screen for U-2 OS cells (AID 1347122); further: potency means the concentration at half of the fitted maximal effect; nearly all actives have a fitted effect of over 65% in size
# Outline: as §1
# [7] = qHTS of pediatric cancer cell lines to identify multiple opportunities for drug repurposing: Confirmatory screen for Rh18 cells (AID 1347125); further: nearly all actives have a fitted effect of over 55% in size
# Outline: as §1
# [8] = qHTS of pediatric cancer cell lines to identify multiple opportunities for drug repurposing: Confirmatory screen for OHS-50 cells (AID 1347128);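 further: compound exposure lasted 48 h at 37 degrees C; nearly all actives have a fitted effect of over 55% in size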
# Outline: as §1
# [9] = system: Zika virus NS2B-NS3 protease; test: Primary screen GU AMC qHTS for Zika virus inhibitors (AID 1347154); further: nearly all actives have a fitted effect of over 70% in size
# Outline: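 Unlinked Zika NS2B hydrophilic domain–NS3 protease complex at 25 nM in 10 mM Tris-HCl pH 8.0, 0.01% Tween 20, with an AMC peptide substrate. Fluorescence change (340/450 nm) over 15 min at room temperature, normalized to controls, fitted to 4-parameter Hill.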
# [10] = target: N-terminal Xaa-Pro-Lys N-methyltransferase 1 (Homo sapiens) (UniProt Q9BV86); test: qHTS Assay for Inhibitors of N-terminal methyltransferase 1 (NTMT1): LOPAC validation of the NTMT1 SAHH-coupled ThioGlo3 Assay (AID 1347143);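 further: SAH from peptide methylation measured as thiol fluorescence via SAHH coupling and ThioGlo3; nearly all actives have a fitted effect of over 70% in size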; further: potency means the concentration at half of the fitted maximal effect
# Outline: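 Steps: dispense 125nM NTMT1; pin-transfer test compounds at several concentrations, with 1uM RCC1-6 peptide as control; incubate 1 min; start with reagent holding 100uM SAM, 10uM SAHH, 15uM ThioGlo3; read at 0 and 30 min.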
# [11] = system: Zika virus NS2B-NS3 protease (unlinked); test: Optimization of GU AMC qHTS for Zika virus inhibitors: Unlinked NS2B-NS3 protease assay (AID 1347151); further: nearly all actives have a fitted effect of over 80% in size; further: potency means the concentration at half of the fitted maximal effect
# Outline: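 Percent inhibition is derived from the 15-min change in AMC fluorescence, normalized against no-inhibitor and no-enzyme controls, then fitted to a 4-parameter Hill curve. Aprotinin was the intraplate control.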
# [12] = system: Zika virus NS2B-NS3 protease (linked construct); test: Confirmatory screen NINDS AMC qHTS for Zika virus inhibitors (AID 1347152);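 further: AMC fluorescence gain from cleaved Bz-Nle-KRR-AMC substrate over 15 min; top concentration of the series differs between compounds; nearly all actives have a fitted effect of over 70% in size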
# Outline: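 In this dose-response qHTS, AMC release from 10 microM Bz-Nle-KRR-AMC by 1 nM linked protease is measured over 15 minutes (about 20% conversion) at pH 8.0. Percent inhibition is fitted to a 4-parameter Hill curve.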
# [13] = system: Zika virus NS2B-NS3 protease (unlinked complex); test: Confirmatory screen GU AMC qHTS for Zika virus inhibitors (AID 1347153); further: nearly all actives have a fitted effect of over 70% in size
# Outline: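 Noncovalent NS2B hydrophilic domain/NS3 protease complex (25 nM) in 10 mM Tris-HCl pH 8.0, 0.01% Tween 20 was preincubated 15 min at room temperature with compounds. Then 10 µM AMC substrate (Km 18.3 µM) was added; fluorescence was read over 15 min and fitted to a 4-parameter Hill equation.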
# N-terminal Xaa-Pro-Lys N-methyltransferase 1 (Homo sapiens), sequence (Q9BV86 whole entry, looked up): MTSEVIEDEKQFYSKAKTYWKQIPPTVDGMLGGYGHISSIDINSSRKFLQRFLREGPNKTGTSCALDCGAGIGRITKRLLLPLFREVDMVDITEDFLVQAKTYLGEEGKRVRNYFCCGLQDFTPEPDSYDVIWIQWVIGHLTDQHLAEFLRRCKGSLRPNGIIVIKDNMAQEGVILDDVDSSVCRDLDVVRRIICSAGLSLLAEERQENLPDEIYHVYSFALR
smiles,measurement,setting,value
Oc1c(Br)cc(Br)c2cccnc12,Potency,[1],26.1 µM (active)
same,Potency,[2],inactive
same,Potency,[3],18.5 µM (active)
same,Potency,[4],1.65 µM (active)
same,Potency,[5],16.5 µM (active)
same,Potency,[6],14.7 µM (active)
same,Potency,[7],inactive
same,Potency,[8],inactive
same,Potency,[9],inactive
C=CC(N)CCC(=O)O (stereo unspecified),Potency,[10],inactive
same,Potency,[11],inactive
Cc1cc(NC2CCCCC2)nc(-n2nc(C)cc2C)n1,Potency,[10],inactive
same,Potency,[11],inactive
CC(=O)/C=C1\C(=O)N(C)c2ccccc21,Potency,[10],28.2 µM (active)
same,Potency,[11],inactive
NC(CCCP(=O)(O)O)C(=O)O (stereo unspecified),Potency,[10],inactive
same,Potency,[11],inactive
CC(=O)N[C@H](C(=O)O)C(C)(C)SN=O,Potency,[10],inactive
same,Potency,[11],inactive
COc1ccc2c(c1)CCC1C2CC[C@@]2(C)C1CC[C@@H]2NCCCCCCN1C(=O)CCC1=O (stereo partly specified),Potency,[10],inactive
same,Potency,[11],inactive
c1ccc(-c2ccccn2)nc1,Potency,[10],inactive
same,Potency,[11],inactive
Nc1nc2ccc(Cl)cc2n2c(-c3ccccc3)nnc12,Potency,[10],inactive
same,Potency,[11],inactive
Nc1nc(OCC2CCCCC2)c2[nH]cnc2n1,Potency,[10],inactive
same,Potency,[11],inactive
CC(=O)SCC[N+](C)(C)C,Potency,[10],inactive
same,Potency,[11],inactive
Nc1ccn([C@H]2O[C@H](CO)[C@@H](O)C2(F)F)c(=O)n1,Potency,[10],inactive
same,Potency,[11],inactive
COc1cc(C(O)CO)ccc1OS(=O)(=O)O (stereo unspecified),Potency,[10],inactive
same,Potency,[11],inactive
CC[C@H]1OC(=O)[C@H](C)[C@@H](O[C@H]2C[C@@](C)(OC)[C@@H](O)[C@H](C)O2)[C@H](C)[C@@H](O[C@@H]2O[C@H](C)C[C@H](NC)[C@H]2O)[C@](C)(O)C[C@@H](C)CN(C)[C@H](C)[C@@H](O)[C@]1(C)O,Potency,[10],inactive
same,Potency,[11],inactive
NS(=O)(=O)c1ccc(-n2nc(C(F)(F)F)cc2-c2ccc(Cl)cc2)cc1,Potency,[10],inactive
same,Potency,[11],inactive
Oc1ccccc1O,Potency,[10],44.7 µM (active)
same,Potency,[11],inactive
Oc1cc(O)cc(/C=C/c2ccc(O)c(O)c2)c1,Potency,[10],35.5 µM (active)
same,Potency,[11],23.8 µM (active)
CO[C@H]1O[C@@H]2O[C@]3(C)CC[C@@H]4[C@@H](C)CC[C@H]([C@H]1C)[C@]24OO3,Potency,[10],inactive
same,Potency,[11],inactive
COCCOc1cc2ncnc(Cl)c2cc1OCCOC,Potency,[10],inactive
same,Potency,[11],inactive
O=C1NC(O)=NC1(c1ccccc1)c1ccccc1,Potency,[10],inactive
same,Potency,[11],inactive
OCC1O[C@H](O)C(Cl)C(O)C1O (stereo partly specified),Potency,[10],inactive
same,Potency,[11],inactive
NCCSSCCN,Potency,[10],inactive
same,Potency,[11],inactive
Nc1nc2c(ncn2[C@@H]2O[C@H](CO)[C@@H](O)[C@@H]2O)c(=O)[nH]1,Potency,[10],inactive
same,Potency,[11],inactive
O=Nc1ccc2oc(=O)ccc2c1,Potency,[10],4.47 µM (active)
same,Potency,[11],inactive
CN1C2CCC1CC(OC(=O)C(O)c1ccccc1)C2 (stereo unspecified),Potency,[10],inactive
same,Potency,[11],inactive
Cn1ncc(S(=O)(=O)Cc2ccccc2)c(Br)c1=O,Potency,[10],44.7 µM (active)
same,Potency,[11],inactive
CN(C)CCC(c1ccc(Cl)cc1)c1ccccn1 (stereo unspecified),Potency,[10],inactive
same,Potency,[11],inactive
CS(=O)(=O)c1ccc(-n2nc(C(F)(F)F)cc2-c2ccc(F)cc2)cc1,Potency,[10],inactive
same,Potency,[11],inactive
CN[C@H](CC(C)C)C(=O)N[C@H]1C(=O)N[C@@H](CC(N)=O)C(=O)N[C@H]2C(=O)N[C@H]3C(=O)N[C@H](C(=O)N[C@H](C(=O)O)c4cc(O)cc(O)c4-c4cc3ccc4O)[C@H](O)c3ccc(c(Cl)c3)Oc3cc2cc(c3O[C@@H]2O[C@H](CO)[C@@H](O)[C@H](O)[C@H]2O[C@H]2C[C@](C)(N)[C@H](O)[C@H](C)O2)Oc2ccc(cc2Cl)[C@H]1O,Potency,[10],inactive
same,Potency,[11],inactive
CCN(CC)CCCCNc1ncc2cc(-c3c(Cl)cccc3Cl)c(NC(=O)NC(C)(C)C)nc2n1,Potency,[10],44.7 µM (active)
same,Potency,[11],2.99 µM (active)
C=C[C@H]1CN2CC[C@@H]1C[C@@H]2[C@@H](O)c1ccnc2ccc(OC)cc12,Potency,[10],56.2 µM (active)
same,Potency,[11],26.7 µM (active)
CC1CN(S(=O)(=O)c2cccc3cnccc23)CCN1 (stereo unspecified),Potency,[10],inactive
same,Potency,[11],inactive
CC[C@H]1OC(=O)[C@H](C)C(O[C@H]2C[C@@](C)(OC)[C@@H](O)[C@H](C)O2)[C@H](C)[C@@H](OC2O[C@H](C)C[C@H](N(C)C)[C@H]2O)[C@](C)(O)C[C@@H](C)CN(C)[C@H](C)[C@@H](O)[C@]1(C)O (stereo partly specified),Potency,[10],inactive
same,Potency,[11],inactive
CC(C)c1cccc(C(C)C)c1N1C(=O)c2ccc(O)cc2C1=O,Potency,[10],inactive
same,Potency,[11],inactive
COC1=C(OC)C(=O)c2ccccc2C1=O,Potency,[10],inactive
same,Potency,[11],inactive
NC[C@H]1O[C@@H](n2cnc3c(N)ncnc32)[C@H](O)[C@@H]1O,Potency,[10],inactive
same,Potency,[11],inactive
c1cnc2c(c1)ccc1cccnc12,Potency,[10],inactive
same,Potency,[11],inactive
COc1ccccc1CNCCCCCCNCCCCCCCCNCCCCCCNCc1ccccc1OC,Potency,[10],35.5 µM (active)
same,Potency,[11],inactive
same,Potency,[9],inactive
COc1cccc(OC)c1OCCNCC1COc2ccccc2O1 (stereo unspecified),Potency,[10],inactive
same,Potency,[11],inactive
same,Potency,[9],inactive
CN1CC(=O)N/C1=N/C(=O)Nc1cccc(Cl)c1,Potency,[10],inactive
same,Potency,[11],inactive
same,Potency,[9],inactive
Cn1c(=O)c(-c2c(Cl)cccc2Cl)cc2cnc(Nc3ccc(N4CCOCC4)cc3)nc21,Potency,[10],56.2 µM (active)
same,Potency,[11],inactive
S=c1[nH]c(-c2ccccc2)cn1-c1ccccc1,Potency,[10],6.31 µM (active)
same,Potency,[11],26.7 µM (active)
same,Potency,[12],inactive
same,outcome,[13],inactive

# Source: PubChem BioAssay (NCATS)
